Test results from PubChem BioAssay (EPA / NIEHS).
The source made the active and inactive calls. How the source made its calls: active means hit-call score of the fitted dose curve at least 0.9, where 1 is the maximum; inactive means score below 0.9.

These molecules were tested on Interferon-gamma inducible Protein 10 (IP10), CXCL10 (gene 3627) (assay: BSK_BE3C_IP10: BioMAP Diversity Plus: BE3C Assay for Interferon-gamma inducible Protein 10 (IP10) Biomarker Activity (AID 2283034)). Settings: primary human bronchial epithelial cells; actives raise or lower the signal.
Method: BSK_BE3C is a cell-based, multiplexed-readout assay that uses bronchial epithelial cell, a human lung primary cell, with measurements taken at 24 hours after chemical dosing in a 96-well plate.BSK_BE3C_IP10 is an assay component measured in the BSK_BE3C assay. It measures IP-10 antibody related to regulation of gene expression using ELISA technology.Data from the assay component BSK_BE3C_IP10 was analyzed into 1 assay endpoint. This assay endpoint, BSK_BE3C_IP10, was analyzed with bidirectional fitting relative to DMSO as the negative control and baseline of activity. Using a type of binding reporter, gain or loss-of-signal activity can be used to understand changes in the signaling as they relate to the gene CXCL10. Furthermore, this assay endpoint can be referred to as a primary readout, because this assay has produced multiple assay endpoints where this one serves a signaling function. To generalize the intended target to other relatable targets, this assay endpoint is annotated to the cytokine intended target family, where the subfamily is chemotactic factor.
The levels of cell surface (or secreted, indicated by the prefix "s") biomarker endpoints were measured by ELISA. Overt cytotoxicity to cells in confluent adherent cultures (all systems other than the BT system) was assessed by measuring total protein levels using sulforhodamine B (SRB) staining in parallel cultures at the time of biomarker measurements, indicated as SRB endpoints. For proliferation assays for adherent cell types, individual cell types are cultured at sub-confluence and relative cell numbers quantified by SRB staining at time points optimized for each system (48 h: 3C and CASM3C systems; 72 h: BT and HDF3CGF systems; 96 h: SAg system). SRB was performed by staining cells with 0.1% SRB after fixation with 10% TCA and reading wells at 560 nm.Viability and proliferation of PBMC (T cells) was quantified by Alamar Blue reduction for the SAg and BT systems. For PBMC viability (referred to as PBMC Cytotoxicity within the assay endpoint names), cells were plated (75,000/well in a 96-well plate) and then chemical samples added for 1 h before addition of activators, SEB and TSST-1 (20 ng/mL final concentration each). Cells were incubated for 90 h. Then, Alamar Blue (20 uL/well) (Invitrogen, Cat DAL1100) was added for 6 h, and the plates were read with a fluorescence microplate reader at 546/580 nm (excitation/emission). For PBMC proliferation, cells were plated and activated as above but incubated for only 16 h prior to addition of Alamar Blue. Plates were read after 6 h.

outcome, inactive:
CCCC(=O)OCCC(C)C
O=C(O)Cn1c(=O)n(Cc2ccc(Br)cc2F)c(=O)c2ccc(Cl)cc21
CC(C)(C)c1cc(/C=C2\SC(N)=NC2=O)cc(C(C)(C)C)c1O
Cc1oc2c(NC(=O)c3c(Cl)cccc3Cl)cccc2c1C(C)(C)O
CCCCOC(=O)c1ccc(O)cc1
O=C(O)c1ccccc1C(=O)OCc1ccccc1
O=C(O)c1ccccc1-n1cc(C(=O)O)c(=O)c2cc(Nc3c(F)cc(F)cc3Cl)c(Cl)cc21
Cc1c2ccccc2c(C)c2c1ccc1ccccc12
CCCCCCCCN(C)CCCCCCCC
CCCCCc1ccc(N)cc1
CCN(Cc1cccc(S(=O)(=O)O)c1)c1ccc(C(=C2C=CC(=[N+](CC)Cc3cccc(S(=O)(=O)O)c3)C=C2)c2ccccc2S(=O)(=O)[O-])cc1
OCCO
CCCCOC(=O)CC(CC(=O)OCCCC)(OC(C)=O)C(=O)OCCCC
CCCCCCCCOc1ccc(C(=O)c2ccccc2)c(O)c1
CCCCCCCCCC(=O)O
Oc1ccccc1
COc1cccc([C@H](O)C2CCN(CCc3ccc(F)cc3)CC2)c1OC
c1ccc2n[nH]nc2c1
CC1=CC(=O)/C(=C(/C)O)C(=O)O1
Cc1ncc(CO)c(CO)c1O
COCC(C)OCC(C)OCC(C)O (stereo not given)
CC(O)CC(C)(C)O (stereo not given)
CN1C(=O)CC[C@H]1c1cccnc1
Cc1ccc(C(C)C)cc1
CCO[Si](CCCNC(N)=O)(OCC)OCC
C[C@]12CC[C@@H]3c4ccc(O)cc4CC[C@H]3[C@@H]1CC[C@H]2O
CCCCCCCCCCCO

AC50, active:
CC(=O)N1CCN(c2ccc(OC[C@H]3CO[C@](Cn4ccnc4)(c4ccc(Cl)cc4Cl)O3)cc2)CC1 29.4 µM
CCOC(=O)O[C@H](C)OC(=O)c1ccc2c(c1)cc(C(=O)NC1CCN(C(C)C)CC1)n2Cc1cc(-c2ccc(Cl)s2)on1 11.5 µM
CN1C(=O)N(c2ccccc2Br)Cc2cnc(Nc3ccc4c(c3)OCC(CO)O4)nc21 (stereo not given) 19.3 µM
CCCCCCCC[Si](OCC)(OCC)OCC 26.3 µM
O=C(O)Cc1cc(I)c(Oc2ccc(O)c(I)c2)c(I)c1 10.3 µM
COc1ccc2cc(S(=O)(=O)N[C@H](CC(=O)N[C@H](Cc3ccc(CN4[C@H](C)CCC[C@@H]4C)cc3)C(=O)N(C)C(C)C)c3ccc4c(c3)OCO4)ccc2c1 31.1 µM
O=C1CCC(C2CCCCC2)CC1 29.6 µM
NCc1cccc(C2CCN(C(=O)c3ccc(C#Cc4ccccc4F)o3)CC2)c1 12.4 µM
Clc1ccccc1C(c1ccccc1)(c1ccccc1)n1ccnc1 10.7 µM
CN(C[C@@H](CC[N+]12CCC(C3CCCCC3)(CC1)CC2)c1ccc(Cl)c(Cl)c1)C(=O)c1cc(C(F)(F)F)cc(C(F)(F)F)c1 13.1 µM
Cc1cc(F)ccc1-c1cc(N2CC[C@@H](O)[C@H]2CO)ncc1N(C)C(=O)C(C)(C)c1cc(C(F)(F)F)cc(C(F)(F)F)c1 13.3 µM
O=C(Nc1ccc(Cl)cc1)Nc1ccc(Cl)c(Cl)c1 2.52 µM
O=c1[nH]sc2ccccc12 28 µM
